Sampled rows, rich in hits. Any-hit rate of the full collection: about 7.3%.
HEK293 viab: reduces viability of HEK-293 SNCA reporter cells; HEK-293-SNCA-luc viability, GF-AFC fluorescence, 24 h; Potency, µM (titrated, usually from 57.1 µM), actives largely listed as cytotoxic; 150,000 tested, 0.12% active; AID 1671193; also: nearly all actives have a fitted effect of over 30% in size
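Cytotoxicity counterscreen: after 24 h compound treatment of genome-edited SNCA-luciferase HEK-293 cells, live-cell protease substrate GF-AFC read by fluorescence after 30 min; activity scaled between DMSO (0%) and medium-only (-100%), curves Hill-fitted.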
HEK cytotox: cytotoxic compounds in HEK 293 cells; Potency, µM (titrated, usually from 115 µM), actives largely listed as inhibitors; AID 1345083; 94,000 tested, 6.6% active; HEK 293 viability, ATP luminescence (CellTiter-Glo), 48-72 h; also: nearly all actives have a fitted effect of over 60% in size
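HEK 293 seeded at 250 cells/well receive compound via pintool. After 48 or 72 hr at 37 degree Celsius, 5% CO2 and 95% humidity, CellTiter-Glo is dispensed and luminescence read following 10 min at room temperature.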
SNCA expr inhib: reduces expression of the alpha-synuclein gene | HEK-293 SNCA-luciferase knock-in, luminescence, 24 h | Potency, µM (series often up to 57.2 µM), usual class: inhibitors | 140,000 tested, 0.17% active | AID 1671194; also: nearly all actives have a fitted effect of over 45% in size
IP6K1 inh: blocks human inositol hexakisphosphate kinase 1; Q92551; IP6K1 kinase, ADP-Glo luminescence, 2 h; active compounds read low; activity change, % (series mostly up to about 58 µM); 140,000 tested, 0.81% active; in the data active = activity change below about -25%
Target sequence (Q92551 whole entry, looked up): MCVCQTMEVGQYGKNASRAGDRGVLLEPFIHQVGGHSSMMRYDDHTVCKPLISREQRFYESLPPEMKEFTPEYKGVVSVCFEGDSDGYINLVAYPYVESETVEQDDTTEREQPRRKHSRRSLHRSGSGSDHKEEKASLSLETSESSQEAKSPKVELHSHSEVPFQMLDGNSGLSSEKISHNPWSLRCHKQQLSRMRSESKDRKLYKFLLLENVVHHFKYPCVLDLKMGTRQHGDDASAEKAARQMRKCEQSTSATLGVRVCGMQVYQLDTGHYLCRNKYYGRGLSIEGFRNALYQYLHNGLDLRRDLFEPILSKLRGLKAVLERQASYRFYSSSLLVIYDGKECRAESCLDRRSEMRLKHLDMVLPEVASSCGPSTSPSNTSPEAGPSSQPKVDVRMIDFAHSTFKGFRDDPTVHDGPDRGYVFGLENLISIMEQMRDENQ
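ADP-Glo luminescence measures ADP made by human IP6K1 during a 2 h RT reaction with ATP/IP6 (mix at 1.3 mM/130 uM); top library doses 57.5 and 19.1 uM final.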
3T3 cytotox: NIH 3T3 cell cytotoxicity; NIH 3T3 viability, CellTiter-Glo ATP luminescence, 48-72 h; Potency, µM (series often up to 96.7 µM), actives largely listed as inhibitors; 94,000 tested, 4.3% active; AID 1345082; also: nearly all actives have a fitted effect of over 55% in size
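NIH 3T3 cells at 400 cells/well received 23 nL of compound by pintool and were incubated 48 or 72 h at 37 °C. Viability was read as ATP-coupled CellTiter-Glo luminescence.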
FLuc inh: blocks purified firefly luciferase enzyme activity. 76,000 tested, 2.5% active. P08659. purified P. pyralis luciferase, luminescence, biochemical. Potency, µM (highest dose often 115 µM), usual class: inhibitors; also: nearly all actives have a fitted effect of over 65% in size
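Inhibitors were tested against purified firefly luciferase in a biochemical, low-substrate format (both substrates at 10uM) and luminescence measured with a CCD imager.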
Hits are given with their value; i = inactive; ? = inconclusive; nt = no result given; ! = not active in a repeat; [ ] = remark or other dose. Unless noted, calls follow the shape of the dose curve; as a rule, active = well fitted curve in the direction sought with a large enough effect; inconclusive = small, poorly fitted or top-dose-only effect, or another doubt; inactive = no such curve, though single readings can be large; an effect the other way counts as inactive or inconclusive.

SMILES	HEK293 viab	HEK cytotox	SNCA expr inhib	IP6K1 inh	3T3 cytotox	FLuc inh
COc1ccc(C(=O)N2CCn3c(nnc3[C@@H]3C[C@@H](O)CN3C(C)C)C2)cn1	i[12.5 µM]	i	i	i	i	i
COCc1cn([C@H]2CO[C@H]3[C@@H]2OC[C@H]3OC(=O)Nc2ccc(C)cc2)nn1	i	i	i	i	i	i
COCCN1CCN(C[C@@H]2C=C(C)[C@H](Cc3nnc(COc4ccc(F)cc4)o3)C[C@H]2C(C)C)CC1	i	i	i	i	?	i
COc1ccc(Nc2ccnc(N3CCCC(C(=O)N4CCCCC4)C3)n2)cc1 (configuration not stated)	?	?	i	i	?	nt
COc1cc(OC)cc(C(=O)N2CCN(c3cc(-c4ccc(Cl)cc4)[nH]n3)CC2)c1	i	?	i	i	35.5µM	i
O=C(NCc1ccccc1)C1=NO[C@@H]2CN(Cc3ccc(O)c(Cl)c3)C[C@H]12	i	71µM	i	i	?	i
CCS[C@H]1CCN2C(=O)c3cc(-c4ccc(F)cc4F)ccc3NC(=O)[C@H]12	i	56.2µM	i	i	?	i
CN1CCN(C(=O)c2cc(-c3ccc(Cl)cc3Cl)c3nncn3n2)CC1	?	i	i	i	?	nt
CSc1cccc(NC(=O)Cn2c(C)cc3nc4n(c(=O)c32)CCCCC4)c1	i	i	i	i	i	i
COc1ccc(Nc2ncc(-c3ccccc3OC)c3c2OCC3)cn1	i	?	i	i	?	31.6µM
COc1ccc(-c2[nH]nc3ncc(-c4cncnc4)nc23)cc1F	i	?	?	i	?	i
COc1ccc(S(=O)(=O)N2CCc3c(C(=O)NCCc4cccs4)cccc32)cc1	i	25µM	i	i	i	i
COc1ccc(S(=O)(=O)NC[C@@H]2C=C(C)[C@H](CC(=O)N3CCN(c4ccccn4)CC3)C[C@H]2C(C)C)cc1	?	?	?	i	8.9µM	i
CCn1cc(S(=O)(=O)N2CCCC(Cc3noc(-c4cnccn4)n3)C2)cn1 (configuration not stated)	i	i	i	i	i	i
CCn1ncc(N2CCCC(CC(=O)N3CCCCCC3)C2)cc1=O (configuration not stated)	i	?	i	i	i	i
Cc1cccc([S+](=O)([O-])N2CCC3(CC2)OCCN(Cc2ccccc2)C3=O)c1	i	i	i	i	?	i
OC[C@@H]1CNC[C@H]1C1CCN(Cc2cccc(C(F)(F)F)c2)CC1	i[12.5 µM]	79.4µM	?	i	?	i
Cc1ccc(Nc2ccnc(N3CCC(C(=O)NCCCc4ccccc4)CC3)n2)cc1	i[12.5 µM]	?	?	i	13µM	nt
Fc1ccc2cnc(N3CCC(N[C@H]4C[C@@H]5OCC[C@H]45)CC3)nc2c1	i	i	i	i	i	i
Cc1ccc(CN2CCC([C@@H]3CNC[C@H]3CO)CC2)s1	i[12.5 µM]	i	?	i	i	i
COc1cccc(CNC(=O)Nc2cccn3nc(C)nc23)c1	i	i	i	i	i	i
Cn1ccc2c(C(=O)NCCC(N)=O)nc(-c3ccccc3)cc21	i	i	i	i	100µM	i
O=C(C1CCCCC1)N1CCC(Cc2ccc(CO)cc2)CC1	i	?	i	i	?	nt
Cc1noc2c(NC(C)C)cc(-c3cccc(C(F)(F)F)c3)nc12	i	100µM	i	i	?	i
COc1ccc(-n2nc3n(c2=O)CCN(C(=O)c2ccc(C(F)(F)F)cc2)C3)cc1	i	i	i	i	32µM	nt
SMILES	HEK293 viab	HEK cytotox	SNCA expr inhib	IP6K1 inh	3T3 cytotox	FLuc inh
O=C(c1ccc(-c2ccc(N3CCSCC3)nc2)cc1)N1CCCCC1	i	?	i	i	35µM	?
COc1cncc(Nc2ncc(-c3ccccc3OC)c3c2OCC3)c1	i	?	i	i	70.8µM	i
O=C(Cc1ccc2c(c1)OCO2)N(Cc1ccncc1)Cc1cccc(OCCc2ccc(F)cc2)c1	i	40µM	?	i	35µM	i
CC1(COc2ccccc2)COc2ccc(C(=O)NCc3ccc4c(c3)OCO4)cc2N1 (configuration not stated)	i	?	?	i	?	i
COc1ccc(CCNC(=O)c2ccc3nnc(-c4cc(C(F)(F)F)cc(C(F)(F)F)c4)n3c2)cc1	i	?	?	i	?	nt
COCCCNC(=O)c1nc2sccn2c1-c1cccc(C(F)(F)F)c1	i	i	i	i	i	nt
Cc1ccc(C(=O)N2CCC(n3cc(-c4nc(-c5ccccc5)no4)nn3)C2)s1 (configuration not stated)	i	?	i	i	i	i
c1csc(CN2CC[C@H](c3nc4ccccc4[nH]3)C2)c1	i	?	i	i	100µM	?
CN1CCCN(S(=O)(=O)c2cccc(Cl)c2)c2ccccc21	i	40µM	?	i	?	i
CCOc1ccc(NC(=O)Cn2c(-c3cccc(Cl)c3)nc(C)c(CCO)c2=O)cc1	i	?	i	i	32µM	i
COc1ccc(-c2cc(C(=O)NCC(F)(F)F)c3c(C4CCNC4)nn(C)c3n2)cc1 (configuration not stated)	i	79µM	i	i	?	nt
COc1ccc(CNC(=O)c2cccc(NC(=O)N3CCSc4ncccc43)c2)cc1	i	nt	?	i	nt	nt
CCCNC(=O)c1cccc2c1CCN2C(=O)Nc1ccc(OC)cc1	i	?	28µM	i	?	0.35µM
CCCn1cc(-c2ccnc(NCc3c(F)ccc(C)c3F)n2)c(C)n1	i	50.1µM	i	i	?	i
CC(NC(=O)C1CCN(C(=O)c2ncn3c2COC(c2ccc(Cl)cc2)C3)CC1)c1ccccc1 (configuration not stated)	i	i	i	i	i	i
CC1=C[C@@H](CNC(=O)c2ccncc2)[C@H](C(C)C)C[C@H]1Cc1nnc(-c2ccncc2)o1	i	79.4µM	?	i	?	i
COc1ccc(C(=O)N2CCOCC3(C2)CN(c2ccccc2)C3)cc1OC	i	?	i	i	i	i
Cc1cc2ncc(C(=O)NCCCc3ccccc3)cn2n1	i	i	i	i	i	nt
Cc1[nH]c2c(C)ccc(C)c2c1CC(=O)N1Cc2ccccc2C(O)C1 (configuration not stated)	i	i	i	i	i	i
CC(=O)N1CCC([C@@H]2CN(Cc3cc(F)c(F)c(F)c3)C[C@H]2CO)CC1	i[12.5 µM]	?	i	i	i	i
Cc1cccc(NC(=O)Cn2c(-c3cccc(Cl)c3)nc(C)c(CCO)c2=O)c1	i	40µM	i	i	?	i
CN(c1ccccc1)c1cc(=O)c2ccnc(-c3ccncc3)c2o1	i	i	i	i	25µM	i
